From ChEMBL document CHEMBL3988442, “University of Dundee, Small-Polar-MMV Screening Library” (2021)
The campaign covered roughly 85,000 compounds. About 440 (0.52%) showed an effect of 50% or more. Many of the other results were omitted from the sample, so strong results are more common in it than they were.

Assay: In vitro enzyme assay to detect hydrolysis of chlorophenol red-beta-D-[…] directly proportional to the number of Toxoplasma stably expressing beta-galactosidase
Format: functional, organism-based, Toxoplasma gondii
Set-up: scale not given: in the data most compounds retested in dose-response had high values

SMILES | Percent Effect (50 µM) | Percent Effect (10 µM)
Cc1cc(F)cc(NC(=O)NC[C@@H]2CCCN2)c1 | 21.68% | 
CCOc1ccc(S(=O)(=O)N(C)Cc2cnn(CC)c2)cc1 |  | 22.15%
CCNCCCC1CCNCC1 | 16.42% | 
O=C(Nc1nc2c(s1)CN(C(=O)NCc1cccs1)CC2)C1CC1 |  | 2.193%
O[C@@H]1CCC[C@H]1n1cccn1 | 27.87% | 
Cc1cc(F)cc(S(=O)(=O)NCCN)c1 | -4.306% | 
CCCn1c(NCCc2ccccc2)nc2c(C)nn(C)c2c1=O |  | 74.28%
COCC(=O)NCCc1cc(Cl)c2c(c1)OCCO2 | -0.1362% | 
CCCc1cc(=O)[nH]c(C(C)(N)CC)n1 (stereo not drawn) | 0.6774% | 
CN(C)C(=O)CNC(CO)c1ccc(Cl)c(F)c1 (stereo not drawn) | 52.18% | 
Cc1ccc(F)c(NC(=O)N2CCOCC2CO)c1 (stereo not drawn) | 2.099% | 
CCCNC(=O)c1ccc(CN2CCCC2)cc1 | 0.8478% | 
O=C(CN1CCn2ccnc2C1)Nc1ccc(Cl)cn1 | -8.564% | 
Cc1cc(C)n(-c2nc(NCCCO)c3c4c(sc3n2)CCCC4)n1 |  | 81.16%
NCC(c1ccc(Cl)cc1)N1CCc2sccc2C1 (stereo not drawn) |  | 32.54%
COc1cccc(-c2noc(C3CCN(Cc4ccccc4F)C3)n2)c1.Cl (stereo not drawn) |  | 11.37%
CC(Cn1ccnc1)NC(=O)NCc1ccc2c(c1)OCCO2 (stereo not drawn) |  | -19.42%

SMILES | Percent Effect (50 µM) | Percent Effect (10 µM)
NC(=O)c1ccc(NC(=O)CCN2CC(O)C2)cc1 | -17.28% | 
CCN(CC)C(=O)CN1CCC(N)CC1 | -1.204% | 
Cc1c(NC(=O)c2ccc(Br)cc2)c(C(=O)N(C)C)nn1C |  | 46.94%
CCCNS(=O)(=O)c1cc2c3c(c1)c(C)cc(=O)n3CCC2 |  | -12.19%
Cc1noc(C)c1CNC(=O)c1csc(S(N)(=O)=O)c1 | -3.715% | 
CCOC1CCCN(C(=O)c2ccc(C)[nH]c2=O)C1 (stereo not drawn) | 1.701% | 
Cc1ccoc1C(=O)NC1CCN(Cc2ccccc2C#N)CC1 |  | -1.883%
COc1ccc(NC(=O)CN)cc1Cl | 1.653% | 
CCn1cc(CN(C)S(=O)(=O)c2ccc(C(C)C)cc2)cn1 |  | 71.72%
O[C@@H]1CN(Cc2ccccc2)C[C@@H]1O | 8.775% | 
CC1C(=O)NCCN1C(=O)c1cc(-c2ccco2)on1 (stereo not drawn) | 0.5841% | 
Cc1nc(N2CCN(C(=O)C3CCCC3)CC2)c2c(n1)c(C)nn2C |  | -37.24%
CNc1ncc(C(=O)N2CCCC(Cc3ccccc3OC)C2)s1 (stereo not drawn) |  | 65.23%
Cc1oc(-c2ccccc2F)nc1C(=O)N(C)C | -3.464% | 
CC(O)c1cccc(Nc2nc(NCCO)c3ccccc3n2)c1 (stereo not drawn) |  | 12.45%
Cc1cc(C(=O)Nc2cnn(CC(F)(F)F)c2)nc(N2CCOCC2)n1 |  | 69.43%
